Data on 13 compounds can be found in PubChem BioAssay AID1645872 (National Center for Advancing Translational Sciences (NCATS), 2021).

Results filed as inconclusive are left out. A number with no mark means an inactive call. The source made the active and inactive calls. Calls come from the whole dose curve; as a rule, active = well fitted inhibition curve with a large enough effect; inconclusive = small, poorly fitted or top-dose-only effect; inactive = flat fitted curve, though single readings scatter. Numbered stars: 1 amine (or outer) side, 2 acyl side, 3 side chain; on linkers, the order of the positions; unused ones are H or OH. Peptide text beside a SMILES is read from it. CO = O=C([*:1])[*:2]

Sequence of Papain (Carica papaya) (P00784 whole entry, looked up): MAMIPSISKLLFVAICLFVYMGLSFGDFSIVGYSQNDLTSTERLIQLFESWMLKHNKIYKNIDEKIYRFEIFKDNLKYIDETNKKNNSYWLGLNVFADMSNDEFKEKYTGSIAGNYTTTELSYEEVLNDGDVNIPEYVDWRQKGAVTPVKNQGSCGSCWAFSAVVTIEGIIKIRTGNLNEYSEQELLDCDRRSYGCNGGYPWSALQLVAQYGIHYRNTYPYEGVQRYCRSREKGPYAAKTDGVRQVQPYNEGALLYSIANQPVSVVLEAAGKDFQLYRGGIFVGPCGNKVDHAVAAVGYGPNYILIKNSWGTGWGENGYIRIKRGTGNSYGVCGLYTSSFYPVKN

This test addresses Papain (Carica papaya) (UniProt P00784). Put plainly: Confirmatory qHTS assay for inhibitors of the protease papain. Conditions: papain Z-FR-AMC cleavage, fluorescence; series mostly up to 49.8 µM; activity, negative = inhibition: at the top concentration. From the text:
Principal Investigator: Sam Michael National Center for Advancing Translational Sciences, National Institutes of Health, Rockville, MD Current high-throughput screening (HTS) assay validation is often a manual process, though this can be enhanced by design-of-experiment approaches. An artificial intelligence-driven (AI/ML) assay optimization was developed as part of the NCATS A Specialized Platform for Innovative Research Exploration (ASPIRE) Initiative to accelerate preclinical drug discovery. We describe the development of an autonomous Cloud-based computational driven assay optimization system using the Kebotix adaptive optimization algorithm. The Kebotix Bayesian optimization algorithm identify and test the global optimum of the full 294 design-of-experiment (DOE) with a high optimization probability > 95%, and achieved a five-fold reduction in costs for reagents and lab supplies and HTE run-time. The proposed algorithm found suitable conditions for optimal assay performance. A cell-free assay for papain protease activity was chosen for proof-of-concept. This assay was ideal because its low cost and suitable for large amount of experiments, and previous NCATS experience would allow for historical comparisons. […] Described herein is the results of the papain qHTS assay.
PROTOCOL TABLE SEQUENCE No. (e.g., 1, 2, 3, etc.); PARAMETER (e.g., Cells, Incubation, Reagent, etc.); VALUE and DESCRIPTION. 1; Reagent; 3 uL; 4/3x Enzyme solution (working concentration of 5 nM) or 3 uL buffer 2; Compounds; 17 nL; library compounds and controls (working concentration of 169 nM - […]) 3; Time; 15 min; room temperature incubation 4; Reagent; 1 uL; 4x 2 uM Z-FR-AMC substrate 5; Centrifugation; 1000 rpm; 15 sec centrigure 6; Detection; Fluorescence Read 1; ViewLux plate reader 7; Time; 10 min; room temperature incubation 8; Detection; Fluorescence Read 2; ViewLux plate reader NOTES (numbers refer to Sequence numbers above; values are from representative experiments) 1; Dispense 3 uL of [4/3x] 5 nM Papain-buffer solution in medium-binding black solid-bottom Greiner plates (789176-F); columns 1-2 and […]. Dispense 3 uL of assay buffer (100 mM Na-acetate pH 5.5, 5 mM DL-Cysteine, 0.01% Tween20) to columns 3 and 4. 2; Compounds are single pin-transferred (17 nL) for a final concentration range of 0.664 nM - 39.2 uM. 3; Room temperature incubation. 4; Dispense 1 uL of [4x] 2 uM Z-FR-AMC substrate solution into the assay plate, columns 1 - 48. 5; Centrifuge the assay plate to remove bubbles. 6; Initial fluorescence signal (Read 1) is obtained using the ViewLux plate reader (PerkinElmer) equipped with a 340(30) nm excitation filter; 450(20) nm emission filter; 2 sec exposure time at energy set to 2000. 7; Room temperature incubation in the dark. 8; Final fluorescence signal (Read 2) is obtained using the ViewLux plate reader (PerkinElmer) equipped with a 340(30) nm excitation filter; 450(20) nm emission filter; 2 sec exposure time at energy set to 2000.
Background: In qHTS, concentration-response curves come from the screen itself.
Take `COc1cccc(Nc2nc(C#N)nc(NC3CCCC3)n2)c1`: the Potency was 57.6 nM (active).

For the compound `N#Cc1nc(Nc2cccc(F)c2)nc(NC2CCCC2)n1`, the Potency was 115 nM (active).

Turning to `CC(=O)N[C@@H](CC(C)C)C(=O)N[C@@H](CC(C)C)C(=O)N[C@H](C=O)CCCN=C(N)N`, the Potency is 10.2 nM (active).

In the case of `CC(C)C[C@H](NC(=O)[C@@H](NC(=O)N[C@@H](Cc1ccccc1)C(=O)O)[C@H]1CCN=C(N)N1)C(=O)N[C@H](C=O)Cc1ccccc1`, the Potency was 10.2 nM (active).

On to `O=c1oc(Cl)c(Cl)c2ccccc12`, for which the “activity, negative = inhibition” value was -8.82%.

Take `N#Cc1nc(Nc2ccc(F)cc2)nc(NC2CCCC2)n1`: the Potency is 102 nM (active).

As for `COc1ccc(Nc2nc(C#N)nc(NC3CCCC3)n2)cc1`, the Potency was 102 nM (active).

`CCOc1nc(C#N)nc(N2CCCCC2)n1`: the Potency is 182 nM (active).

As for `N#Cc1nc(Nc2cccc(Cl)c2)nc(NC2CCCC2)n1`, the Potency is 289 nM (active).

For `CC(C)C(NC(=O)C(CCCN=C(N)N)NC(=O)NC(Cc1ccccc1)C(=O)O)C(=O)NC(C=O)CCCN=C(N)N` (stereo not drawn) ({Phe-CO}-Arg-Val-Arg-aldehyde; configuration not given here), the Potency was 12.9 nM (active).

For the compound `N#Cc1nc(Nc2cc(F)cc(F)c2)nc(NC2CCCC2)n1`, the Potency is 162 nM (active).

For the compound `N#Cc1nc(Nc2ccccc2)nc(NC2CCCC2)n1`, the Potency was 81.4 nM (active).

`Cc1cccc(Nc2nc(C#N)nc(NC3CCCC3)n2)c1`: the Potency was 64.7 nM (active).
